# SW480 rerep: DNA re-replication induction in SW480 cells; Potency, µM (titrated, usually from 46.1 µM), for inactives: top-dose re-replication activation, actives largely listed as activators; actives 1.8% (n = 340,000); SW480 DNA re-replication, Hoechst DNA content imaging, 48 h; AID 624297; note: potency is the fitted concentration of half-maximal effect; % of control where 0% means no effect; nearly all actives have a fitted effect of over 55% in size
#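 Quantitative HTS format with DMSO vehicle controls; 48 hr drug incubation at 37 C, then 40 min Hoechst staining and scanning imager measurement at 405 nm excitation.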
# ATXN2 expr inh: ATXN2 expression inhibition; Potency, µM (doses to about 57 µM), inactives show at the highest dose activity change, negative = inhibition, hits mostly inhibitors; AID 1745845; HEK-293 ATXN2-luciferase reporter, luminescence, 24 h; actives 0.72% (n = 360,000); note: potency is the fitted concentration of half-maximal effect; % is set by controls: 0 for no effect and ±100 for the full control effect; nearly all actives have a fitted effect of over 55% in size
#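 ATXN2-luciferase reporter cells (luciferase flanked by upstream and downstream ATXN2 gene portions) were treated 24 h at 37 °C with compounds at up to 57 uM. SteadyGlo luminescence gave expression; GF-AFC fluorescence gave viability.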
# MCF10A rerep: DNA re-replication induction in MCF 10a cells | MCF 10A DNA re-replication, Hoechst nuclear intensity, 48 h | Potency, µM (titrated, usually from 46.1 µM), without a hit: at the highest dose activity, positive = re-replication, hits mostly activators | actives 2.9% (n = 350,000); note: potency is the fitted concentration of half-maximal effect; % of control where 0% means no effect; nearly all actives have a fitted effect of over 50% in size
# PINK1 expr mod: changes PINK1 expression; PINK1 immunofluorescence, high-content cytometry, 24 h; Potency, µM (highest dose often 76.6 µM), inactives show at the top dose activation (PINK1 increase), hits mostly activators; actives 0.2% (n = 410,000); AID 624263; active = well fitted activation curve with a large enough effect; inconclusive = small, poorly fitted or top-dose-only effect; cell line not stated here; note: potency is the fitted concentration of half-maximal effect; % of control where 0% means no effect; nearly all actives have a fitted effect of over 65% in size
#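 Decision-based qHTS: stable cells, 24 h exposure to five compound concentrations, CCCP as control. Fixed cells stained for PINK1 plus nuclear, mitochondrial and cell markers, cytometer read.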
# S2 tox: viability counter-screen for ATXN expression inhibitors | S2 cells (HEK-293 line with an ATXN2-luciferase reporter) viability, CellTiter-Fluor protease fluorescence, 24 h | Potency, µM (doses to about 56.7 µM), usual class: cytotoxic | actives 0.49% (n = 400,000); note: potency is the fitted concentration of half-maximal effect; nearly all actives have a fitted effect of over 40% in size
# IL1B secr inh: blocks inflammasome-driven IL-1 beta release. actives 4.7% (n = 360,000). activity change, % at 57.5 µM. THP-1 LPS/ATP IL-1B secretion, AlphaLISA, 16 h; stronger effect = lower value; in the data active = activity change below about -50%; inconclusive = mostly about -30% to -49%; note: % is set by controls: 0 for no effect and ±100 for the full control effect
#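 Secreted IL-1B measured by AlphaLISA bead assay after 16 h compound exposure of THP-1 cells; compounds (final up to 57.5 uM) added 1 h before LPS (250 ng/mL) and ATP (1.25 mM) stimulation; lower signal means less secretion.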
# The depositor's hits bear a star; i = inactive; ? = inconclusive; · = not tested or not shown; [ ] = dose if it differs, or a comment. Sampled rows, rich in hits. Any-hit rate of the full collection: about 7.1%. Unless noted, calls come from the whole dose curve; as a rule, active = well fitted curve in the direction sought with a large enough effect; inconclusive = small, poorly fitted or top-dose-only effect, or another doubt; inactive = no such curve, though single readings can be large; an effect the other way counts as inactive or inconclusive.
SMILES,SW480 rerep,ATXN2 expr inh,MCF10A rerep,PINK1 expr mod,S2 tox,IL1B secr inh
COc1cc(OC)cc(-n2c(=O)c3sccc3n(Cc3ccc(F)cc3)c2=O)c1,·,5%,·,3%,i,·
CCCCCCCCCc1nc2sc3c(c2c(=O)n1NC(=O)c1ccc([N+](=O)[O-])cc1)CC(C)(C)OC3,9%,?,6.5µM*,13µM*,i,1
CN1CCN(c2ccc(C(F)(F)F)cc2NC(=O)Nc2ccccc2)CC1,29%,·,0%,4%,?,-84*
Brc1ccc(-c2cn3nc4c(nc3n2)CCCC4)cc1,-4%,-20%,2%,18%,?,-10
COc1ccnc(CSC(N)=Nc2ccc(F)cc2)c1,?,6%,12%,1%,i,-99*
O=c1c2cc(F)ccc2sn1-c1ccccc1Cl,·,?,·,0%,22µM*,-105*
CC(C)c1ccc(Cn2ccc3c4c(N)nc(NC5CC5)nc4ccc32)cc1,·,24µM*,·,·,·,·
CN(C)c1ccc(C=NC2CCc3ccccc32)cc1 (centres undefined),·,·,·,1%,·,·
CC(NC(=O)C1CCOCC1)c1nnc2n1CCN(Cc1cc3c(cc1Cl)OCO3)CC2 (centres undefined),·,·,·,1%,i,·
Nc1nc(N)c2snnc2n1,·,·,·,0%,·,·
Cc1cccc(NC(=S)NC(=O)/C=C/c2ccco2)c1,2.1µM*,8%,?,-1%,i,4
COc1ccc(-c2nc3sc(CCNC(=O)c4ccc(Br)o4)c(C)n3n2)cc1,·,-38%,·,0%,?,·
S=C(Nc1ccccc1)N1CCC(Cc2ccccc2)CC1,-3%,5%,13%,-2%,i,-69*
Cc1ccsc1/C=C(\CC(=O)O)c1nc2ccccc2o1,-4%,11%,7%,0%,i,24
Cc1cc(S(=O)(=O)N2CCN(CC(=O)N(C)Cc3ccccc3)CC2)ccc1Br,4%,-33%,14%,-1%,i,?
CC[N+](CC)(CC)CCOC(=O)C(C1CCCC1)C1CCCC1,·,-6%,·,·,i,·
CN(C)c1ccc(/C=N/NC(=O)CN(c2cccc(Cl)c2)S(C)(=O)=O)cc1Br,-6%,?,8%,12%,?,-50*
Cn1cc(C2=C(c3c4n(c5ccccc35)CCC(CN)C4)C(=O)NC2=O)c2ccccc21 (centres undefined),·,24µM*,·,·,·,·
Cc1ccc(Cl)cc1N1CCN(C(=O)CCCn2c(=O)c3cccn3c3cccnc32)CC1,?,·,16µM*,0%,?,-9
CC(C)c1cc(Cn2c3ccccc3c(=O)n2C(C)Cn2cc(CCc3ccccc3)nn2)on1 (centres undefined),·,·,·,·,·,-12
CCCCCCSc1cccc(-c2nc3ccc(Cl)cn3c2NCc2ccccc2)c1,-3%,7%,21µM*,3%,i,-6
COc1ccc(CCN2CC(C(=O)N(C)Cc3c(C)n[nH]c3C)CCC2=O)cc1 (centres undefined),-24%,12%,0%,-1%,i,2
O=C(c1cccn2c(=O)c3ccc(Cl)cc3nc12)N1CCN(Cc2ccc3c(c2)OCO3)CC1,16µM*,0%,16µM*,-2%[38.3 µM],i,-26
Cc1ccc(C(=O)c2oc3ccccc3c2NC(=O)c2cc(-c3ccccc3O)n[nH]2)cc1,18µM*,-7%,9.2µM*,?,·,-3
COc1ccc(NC(=O)CN2C(=O)C(c3ccccc3)=NC23CCC(C)CC3)cc1Cl (centres undefined),·,·,·,2%,·,·
CCOC(=O)Cn1ccc(NC(=O)c2ccc3c(c2)OCO3)n1,13%,·,0%,1%,i,-95*
COc1c(Br)cc(Br)cc1/C=N/NC(=O)c1ccncc1,13%,-6%,1%,7%,i,75
Cc1c(CN2CCC(CO)(Cc3cccc(C(F)(F)F)c3)CC2)c2ccccc2n1C,?,35µM*,?,-7%,·,-94*
COC1(OC)C(/C=C/c2ccc(C)cc2)C(C#N)(C#N)C1(OC)OC (centres undefined),?,-4%,18µM*,-2%,i,-120*

# Assay outcomes from PubChem.
